100 molecules from PubChem BioAssay AID504339 (National Center for Advancing Translational Sciences (NCATS), 2011) can be followed below.

Among all 390,000 compounds or so, about 17,000 (4.4%) were called active. Where a call stands in place of a potency, no number is given. Not shown: some 8% with an inconclusive outcome. Many of the other results were omitted from the sample, so actives are more common in it than they were. Values without a mark were called inactive. The call rests on the fitted dose curve; in most records, active means well fitted inhibition curve with a large enough effect; inconclusive means small, poorly fitted or top-dose-only effect; inactive means no such curve, though single readings can be large or run the other way.
Potency means the concentration at half of the fitted maximal effect.

Lysine-specific demethylase 4A (Homo sapiens), sequence (O75164 whole entry, looked up, the tested form may be a part): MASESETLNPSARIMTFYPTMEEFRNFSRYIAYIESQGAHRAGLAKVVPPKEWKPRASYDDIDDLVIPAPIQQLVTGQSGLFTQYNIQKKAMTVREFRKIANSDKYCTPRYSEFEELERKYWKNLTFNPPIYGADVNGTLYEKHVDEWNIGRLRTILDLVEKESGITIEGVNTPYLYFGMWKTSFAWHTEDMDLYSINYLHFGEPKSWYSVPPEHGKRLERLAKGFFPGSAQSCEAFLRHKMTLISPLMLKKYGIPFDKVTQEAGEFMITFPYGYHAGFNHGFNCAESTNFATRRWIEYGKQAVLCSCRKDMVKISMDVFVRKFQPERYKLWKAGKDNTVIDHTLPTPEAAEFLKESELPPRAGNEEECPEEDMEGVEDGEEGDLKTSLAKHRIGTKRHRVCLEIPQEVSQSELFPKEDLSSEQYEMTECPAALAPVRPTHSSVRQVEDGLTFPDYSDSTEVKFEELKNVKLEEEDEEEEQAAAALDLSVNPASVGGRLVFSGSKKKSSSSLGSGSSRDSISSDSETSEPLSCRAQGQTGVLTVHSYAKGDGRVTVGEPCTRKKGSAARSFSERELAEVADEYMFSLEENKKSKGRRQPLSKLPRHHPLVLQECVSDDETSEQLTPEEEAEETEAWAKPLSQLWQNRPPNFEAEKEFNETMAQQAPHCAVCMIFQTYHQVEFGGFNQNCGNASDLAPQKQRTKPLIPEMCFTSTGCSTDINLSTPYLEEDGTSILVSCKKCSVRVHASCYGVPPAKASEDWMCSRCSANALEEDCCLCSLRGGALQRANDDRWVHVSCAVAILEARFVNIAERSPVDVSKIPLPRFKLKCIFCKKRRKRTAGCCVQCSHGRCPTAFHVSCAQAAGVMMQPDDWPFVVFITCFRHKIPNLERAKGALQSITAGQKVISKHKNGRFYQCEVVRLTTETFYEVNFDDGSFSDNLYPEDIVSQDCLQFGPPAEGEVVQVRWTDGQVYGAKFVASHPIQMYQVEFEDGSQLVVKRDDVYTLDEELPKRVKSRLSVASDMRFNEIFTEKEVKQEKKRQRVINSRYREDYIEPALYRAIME

The assay concerns the target Lysine-specific demethylase 4A (Homo sapiens) (UniProt O75164). Put plainly: qHTS Assay for Inhibitors of JMJD2A-Tudor Domain. Further: nearly all actives have a fitted effect of over 50% in size. To be noted: AlphaScreen JMJD2A-Tudor / H3K4me3 peptide binding; series mostly up to 114 µM. Background: In qHTS, concentration-response curves come from the screen itself.
Regarding `CN(C)Cc1c(C#N)c2ccccc2n1C`, the Potency result was “inactive”.
Regarding `CN1CCN(CCC(=O)N/N=C/C=C2\N(C)c3ccccc3C2(C)C)CC1`, the Potency result is “inactive”.
In the case of `Brc1nc2ncnc(NCc3ccco3)c2[nH]1`, the activity change, negative = inhibition was -4.62% [at 57.1 µM].
For the molecule `CCn1c(SCc2cccc(C(=O)O)c2)nnc1-c1ccc(Cl)cc1`, the Potency result is “inactive”.
For `COc1ccc(Cl)cc1NC(=O)CSc1nc2ccccc2c2nc(-c3ccccc3)nn12`, the Potency result is “inactive”.
On to `CCOc1ccc(C(=O)c2cn(Cc3ccccc3OC)c3ccc(F)cc3c2=O)cc1`, for which the Potency result was “inactive”.
With `O=[N+]([O-])c1ccc(N2CCN(c3ccc(O)cc3)CC2)c(Cl)c1`, the Potency was 44.7 µM (active).
As to `O=C1c2ccccc2C(=O)N1CCCc1nc(-c2ccccc2)no1`, the Potency entry was “inactive”.
On to `C/C(=N\NC(=O)Cc1ccc(Cl)cc1)c1ccccn1`, for which the Potency is 56.2 µM (active).
The same measure, in the same setting: the entry for `COc1cc(OC)c(OC)cc1/C=C/c1nc2cc3ccccc3cc2c(=O)n1-c1ccc(F)c(Cl)c1` is “inactive”; for `CCN(Cc1ccccc1)Cc1c(O)ccc2c(=O)c(-c3ccc(Cl)cc3Cl)coc12` it is “inactive”.
The same measure, in the same setting: the entry for `Cc1ccc(C(=O)Nc2ccc3[nH]c(=O)c(=O)[nH]c3c2)cc1` is “inactive”.
On the same count and under the same terms, in the case of `COc1ccc(N=Nc2c(-c3ccc(OC)cc3)[nH]oc2=O)cc1` it was “inactive”; in that of `Cc1cccc(OCCCC(=O)Nc2sc3c(c2C(N)=O)CCC(C)C3)c1` (stereo not given), “inactive”; in that of `O=S(=O)(c1ccccc1)c1nc(-c2ccccc2F)oc1NCc1cccnc1`, “inactive”.
Take `O=C(NCCc1csc(-c2ccc(C(F)(F)F)cc2)n1)C(=O)Nc1ccc(F)c(Cl)c1`: the Potency result was “inactive”.
With `C=CCn1c(-c2ccccc2OCC)n[nH]c1=S`, the Potency is 4.47 µM (active).
As to `Cc1ccc(C)c(N2CCN(C(=O)Cn3nc(C)c4sc5ccccc5c4c3=O)CC2)c1`, the Potency was 12.6 µM (active).
On the same count and under the same terms, the entry for `COc1ccc(-c2ccc(=O)n(CC(=O)Nc3ccc(Br)cc3F)n2)cc1` is “inactive”.
Consider `CCCCc1ccc(NC(=O)NCc2cccnc2)cc1`, for which the Potency result was “inactive”.
Take `O=C(c1ccc(F)cc1)N1CCC(n2nnc3ccccc32)CC1`: the Potency entry is “inactive”.
`Cc1ccc(-n2c3nc(=O)[nH]c(=O)c-3cc3c(Cl)cccc32)cc1`: the Potency entry was “inactive”.
With `COc1cc(NC(=O)COC(=O)c2ccc([N+](=O)[O-])s2)cc(OC)c1OC`, the Potency entry is “inactive”.
The same measure, in the same setting: the figure for `CC(C)(C)c1ccc(C(=O)CSc2ncn[nH]2)cc1` is 20 µM (active).
Still for that read-out and setting: in the case of `CCc1ccc2ncc3c(-c4ccc(C)cc4)nn(CC(=O)NCc4ccccc4)c3c2c1` it was “inactive”.
For the molecule `O=C(CN1CCOCC1)Nc1cccc([N+](=O)[O-])c1`, the Potency result is “inactive”.
For `CCc1ccccc1NC(=O)c1cnn(-c2ccc(F)cc2)c1C1CCNCC1`, the Potency result is “inactive”.
On to `COC(=O)c1ccc(Cn2c(SCC(=O)N(C)c3ccccc3)nc3ccccc32)cc1`, for which the Potency result is “inactive”.
`COc1ccccc1CNC(=O)CCn1c(=O)c2ccccc2n(CC(=O)Nc2cccc(Cl)c2)c1=O`: the Potency entry is “inactive”.
With `O=C(Cc1ccccc1)Nc1ccc(NC(=O)c2cccnc2)cc1`, the Potency result was “inactive”.
`COc1ccc(CNc2nc(-c3ccc(Cl)cc3)nn2C(=O)c2ccccc2)cc1`: the Potency entry is “inactive”.
Take `Cc1cc(-c2n[nH]c(=S)n2/N=C/C(Br)=C/c2ccccc2)n[nH]1`: the Potency was 56.2 µM (active).
On the same count and under the same terms, the entry for `CCOc1ccccc1NC(=O)Cn1c(=O)n(Cc2ccccc2)c(=O)c2c(C)c(C(=O)N(C)C)sc21` is “inactive”; for `CN(C)S(=O)(=O)N1CCN(c2ccc([N+](=O)[O-])cc2)CC1` it is “inactive”.
As for `Cn1c(-c2sc3cc(C(F)(F)F)cnc3c2-c2ccccc2)n[nH]c1=S`, the Potency result was “inactive”.
On to `O=C(COc1ccc(Cl)cc1)Nc1ccc2c(c1)OCO2`, for which the Potency result was “inactive”.
For the molecule `Cc1oc(-c2ccccc2F)nc1CN1CCC(C(=O)NCCc2ccc(Cl)cc2)CC1`, the Potency entry was “inactive”.
Consider `O=C(Cn1cnc2c(OCc3ccccc3)ncnc21)NCc1nc2ccccc2[nH]1`, for which the Potency is 56.2 µM (active).
In the case of `C[C@H](NC(=O)c1nc[nH]c1C(=O)NCC(=O)OC(C)(C)C)c1ccccc1`, the Potency entry was “inactive”.
The same measure, in the same setting: in the case of `CN1/C(=C\C=C2\N=C(c3ccc(F)cc3)OC2=O)C(C)(C)c2ccccc21` it was 56.2 µM (active); in that of `CCN(CC)C(=O)CSc1nc2ccsc2c(=O)n1Cc1ccccc1Cl`, “inactive”; in that of `CC(=O)c1ccc(N2CCN(C3C(=O)c4ccccc4N3C(C)=O)CC2)cc1` (stereo not given), “inactive”.
With `COC(=O)CC1Oc2ccccc2-n2cc(-c3ccccc3)nc21` (stereo not given), the Potency result was “inactive”.
Still for that read-out and setting: the figure for `Cc1ccc(CN(C(=O)COc2ccc(Cl)cc2C)C2CCS(=O)(=O)C2)o1` (stereo not given) is 11.2 µM (active); for `CSc1ccc(CCNC(=O)c2cnn(-c3ccccc3)c2-n2cccc2)cc1` it is “inactive”; for `c1ccc(-c2ccccc2OCCN2CCCCC2)cc1` it is 8.91 µM (active).
With `Cc1cc(S(=O)(=O)NCc2ccccn2)c(Cl)cc1Cl`, the Potency entry was “inactive”.
For the molecule `O=C(NCCc1ccccc1)c1cnc2sc(N3CCCC3)nn2c1=O`, the Potency result is “inactive”.
Regarding `CN(Cc1ccccc1)C(=O)c1cn(C)c2ccc(S(=O)(=O)N3CCCCC3)cc2c1=O`, the Potency entry was “inactive”.
Same read-out and setting: in the case of `COc1ccc2c(c1)CCc1c(C(=O)Nc3cc(C)ccc3O)noc1-2` it was “inactive”; in that of `COc1cc(OC)cc(-c2nnc(SCC(=O)Nc3ccc(C(=O)O)cc3)s2)c1`, “inactive”; in that of `CN(C)c1ccc(C(CC(=O)O)C(=O)O)cc1` (stereo not given), “inactive”.
Still for that read-out and setting: the entry for `CCOCCn1ccc2c(OCC(=O)NCc3ccc(C)cc3)cccc2c1=O` is “inactive”.
Turning to `CCOc1ccccc1C(=O)NC1(C(F)(F)F)C(=O)Nc2c1c(=O)[nH]c(=O)n2-c1ccc(F)cc1` (stereo not given), the Potency result is “inactive”.
Same read-out and setting: the entry for `CCS(=O)(=O)N1CCc2cc(C(=O)N3CCN(c4ccccc4OC)CC3)ccc21` is “inactive”; for `Cc1c(CCNC(=O)c2ccc(C(F)(F)F)cc2)sc2nc(-c3ccc(F)cc3)nn12` it is “inactive”; for `CC(=O)c1ccc(NC(=O)c2nc(-c3ccc(C)cc3)n3c2CCCCC3)cc1` it is “inactive”.
Still for that read-out and setting: in the case of `CCn1cc(C(=O)NCc2ccc(C)cc2)c(=O)c2cc(S(=O)(=O)N3CCc4ccccc4C3)ccc21` it was “inactive”.
Consider `CC(=O)c1ccc(NC(=O)CSc2nnc(NC(=O)Nc3ccccc3)s2)cc1`, for which the Potency entry is “inactive”.
In the case of `CC(NC(=O)c1cc(Sc2ccc(F)cc2F)nc2ccccc12)c1ccccc1` (stereo not given), the Potency result was “inactive”.
Still for that read-out and setting: the entry for `COc1ccc(-c2nnc(-c3ccc4ccccc4c3)o2)cc1` is “inactive”; for `C#CCOCCOCCOCCNc1nc(N2CCN(C(=O)C(Cc3ccc(O)cc3)n3cc(C(N)CC(C)C)nn3)CC2)nc(N2CCN(C(=O)C(Cc3ccc(O)cc3)n3cc(C(N)C(C)CC)nn3)CC2)n1` (stereo not given) it is 50.1 µM (active).
`COc1ccc(N2CCN(c3ccc([N+](=O)[O-])cc3Cl)CC2)cc1`: the Potency result was “inactive”.
Consider `Cc1cc(C)nc(S/C=C/C(=O)c2ccccc2)n1`, for which the Potency result was “inactive”.
Same read-out and setting: the entry for `CC(=O)c1c(C)n(-c2ccc(C)cc2)c2ccc(O)cc12` is “inactive”; for `CCN1CCN(C(C(=O)NC2CCCC2)c2cc3c(cc2[N+](=O)[O-])OCO3)CC1` (stereo not given) it is “inactive”.
The same measure, in the same setting: the entry for `CC(C)n1c(-c2cccs2)nc2ccccc21` is “inactive”; for `Cc1ccccc1Nc1nc(N)nc(CN2CCN(c3ccccn3)CC2)n1` it is 56.2 µM (active); for `Cc1ccc2cc(CCNC(=O)c3c(-c4ccccc4Cl)noc3C)c(=O)[nH]c2c1` it is “inactive”.
The same measure, in the same setting: the entry for `COc1cc(CNCCSc2nnnn2C)ccc1OCc1c(F)cccc1Cl` is “inactive”.
Regarding `Cc1cccc(C(=O)OC(C)CN2CCCC2)c1` (stereo not given), the Potency entry is “inactive”.
Take `Cc1cc2nc(C)n(CCCNC(=O)Nc3ccccc3)c2cc1C`: the Potency result is “inactive”.
For `N#C/C(=C\C1=C(N2CCOCC2)C(=C\c2ccccc2)/CC1)C(=O)Nc1ccccc1F`, the Potency was 4.47 µM (active).
With `O=C1CC(c2ccc(F)cc2F)c2cc3c(cc2N1)OCO3` (stereo not given), the Potency entry is “inactive”.
Consider `COc1ccc(CCNC(=O)c2c3c(nc4ccccc24)C(=O)N(C2CCCCC2)C3)cc1OC`, for which the Potency entry is “inactive”.
Turning to `Cc1nc(SCC(=O)NC2CCCC2)[nH]c(=O)c1C`, the Potency entry was “inactive”.
The same measure, in the same setting: the entry for `CN1CCOc2cc(S(=O)(=O)N3CCN(S(=O)(=O)c4c(F)cccc4F)CC3)cnc21` is “inactive”; for `CCOC(=O)Cn1c(=O)n(C2CCCCC2)c2nc(-c3cccc(OC)c3)nc(C(N)=O)c21` it is “inactive”; for `CCOc1ccccc1C(=O)NC1(C(F)(F)F)NC(=O)N(CCc2ccc(OC)c(OC)c2)C1=O` (stereo not given) it is “inactive”.
On the same count and under the same terms, in the case of `Cn1nnnc1SCCCNCc1ccc(Cl)cc1` it was “inactive”; in that of `CC(=O)NC1CCN(CC(=O)Nc2nccs2)CC1`, 31.6 µM (active).
As to `CCCOc1ccc(NC(=O)CC2C(=O)N(c3ccccc3)C(=O)N2Cc2ccco2)cc1` (stereo not given), the Potency result was “inactive”.
In the case of `Cc1cc(C)c2oc(C(=O)Nc3ccc(S(=O)(=O)N(C)c4ccccc4)cc3)cc(=O)c2c1`, the Potency result was “inactive”.
Consider `Cc1c(-c2cccc(NC(=O)C(C)(C)C)c2)nc2ncccn12`, for which the Potency entry was “inactive”.
Consider `Cc1ccccc1Nc1nc(N)nc(CSc2ccccc2)n1`, for which the Potency entry is “inactive”.
As for `CCCn1c(NCc2ccc(N(CC)CC)cc2)nc2ccccc21`, the Potency was 39.8 µM (active).
`CC1(C)Cc2c(sc(NC(=O)C(=O)N3CCOCC3)c2C#N)CO1`: the Potency is 14.1 µM (active).
In the case of `Cc1ccc(OCCSc2nc3ccc(NC(=O)COc4ccc(C)cc4)cc3s2)cc1`, the Potency entry was “inactive”.
For `Cc1cccc(NC(=O)CN(c2ccc(C(C)C)cc2)S(=O)(=O)c2c(C)nn(C)c2C)c1C`, the Potency result is “inactive”.
Consider `C=CCn1c(SCc2cccc(F)c2)nc2cc(C(=O)N3CCC(C(N)=O)CC3)ccc2c1=O`, for which the Potency entry is “inactive”.
For `Cc1cccc(C)c1-n1c(C)cc(/C=C2\C(=O)NN(c3ccccc3)C2=O)c1C`, the Potency was 22.4 µM (active).
In the case of `Cc1c(Cl)cccc1NC(=O)C1CCCN(C(=O)c2cnn(-c3ccccc3)c2-n2cccc2)C1` (stereo not given), the Potency entry was “inactive”.
The same measure, in the same setting: in the case of `O=[N+]([O-])c1ccc(N/N=C2/CCCCC2c2ccccn2)c([N+](=O)[O-])c1` (stereo not given) it was 31.6 µM (active); in that of `CCC1(C)Cc2c(sc3[nH]c(=S)n(Cc4ccccc4)c(=O)c23)CO1` (stereo not given), “inactive”; in that of `O=C1c2ccccc2C2=Nc3ccccc3SC(c3ccccc3F)C12` (stereo not given), 14.1 µM (active).
Turning to `COc1cc(C2C3=C(CCCC3=O)OC3=C2C(=O)CCC3)ccc1OCC(=O)Nc1ccccc1`, the Potency entry was “inactive”.
Regarding `Cc1oc(-c2ccccc2)nc1Cn1c(SCc2cccc(C(F)(F)F)c2)nc2cccnc21`, the Potency result was “inactive”.
`Cc1ccc(-c2nc(=N)sn2Cc2ccccc2)cc1`: the Potency was 4.47 µM (active).
The same measure, in the same setting: in the case of `O=C(CNC(=O)COc1ccccc1)NCCc1ccccn1` it was “inactive”; in that of `CCOc1ccc(C2CC(=O)c3c([nH]c(C(=O)OCc4ccccc4)c3C)C2)cc1` (stereo not given), “inactive”.
